# Measurements from PubChem BioAssay AID651610 (Broad Institute, 2012).
# Among all 360,000 compounds or so, about 3,900 (1.1%) were called active.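 The calls were made as follows: active = mean replicate inhibition score of at least 50 and every replicate individually at or above 50; inconclusive = only one of the two criteria met; inactive = mean below 50 and not all replicates reaching 50.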 Many of the other results were omitted from the sample, so actives are more common in it than they were.
# Assay: blockers of JRFL envelope-mediated fusion – HeLa-JRFL effector, CEM21 target cells, luciferase, primary screen (AID 651610);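 also: 0% = plate neutral controls and 100% = maraviroc near 300 nM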
# Conditions: HeLa-JRFL Env/CEM21 cell fusion, active compounds read high; at 16.7 µM unless noted
row,Structure (SMILES),inhibition
1,CNC[C@H]1Oc2ncc(-c3ccccc3F)cc2C(=O)N([C@H](C)CO)C[C@H]1C,10.5% (inactive)
2,CCCNC(=O)N1CCC2(CC1)CN(C(=O)CN1CCOCC1)[C@H](CO)c1[nH]c3cc(OC)ccc3c12,-5.75% (inactive)
3,CC1=C(C(=O)N2CCOCC2)CC(CC(=O)NCC2CCCCC2)C(=O)N1Cc1ccc(F)cc1 (stereo not given),6.87% [at 12.3 µM] (inactive)
4,O=C(c1ccccc1)N1CCN(C(=O)c2cc3nc(-c4ccccc4)cc(C(F)(F)F)n3n2)CC1,13.3% [at 12.3 µM] (inactive)
5,CCOC(=O)C1C(C)C(C(C)(C)C)N(S(=O)(=O)c2ccc(C)cc2)C1c1ccccc1 (stereo not given),77.2% [at 12.3 µM] (active)
6,CO[C@H]1CN(C)C(=O)c2cc(NS(=O)(=O)c3ccccc3)ccc2OC[C@H](C)N(C(=O)NC(C)C)C[C@@H]1C,-19% (inactive)
7,NC(=S)NN=Cc1ccc(OC(=O)COc2cc(Cl)c(Cl)cc2Cl)cn1,74.3% [at 12.3 µM] (active)
8,COc1ccccc1CNC(=O)C[C@H]1C[C@@H]2c3cc(NC(=O)c4ccc5c(c4)OCO5)ccc3O[C@@H]2[C@H](CO)O1,4.06% (inactive)
9,C[C@@H]1CCCCO[C@H](CN(C)C(=O)C2CCCCC2)[C@@H](C)CN([C@H](C)CO)C(=O)c2cc(NC(=O)C3CCCCC3)ccc2O1,13.6% (inactive)
10,COc1ccc(C(=O)Nc2cc(S(=O)(=O)N3CCCC3)ccc2Cl)cc1,-8.82% [at 12.3 µM] (inactive)
11,C[C@H](CO)N1C[C@H](C)[C@@H](CN(C)C(=O)Nc2ccc(F)cc2)OCCCC[C@H](C)Oc2ccc(NC(=O)c3ccncc3)cc2C1=O,-27.7% (inactive)
12,O=C1NC(c2ccccc2)Oc2ccccc21 (stereo not given),-8.85% [at 12.3 µM] (inactive)
13,CN(C)C(=O)C[C@H]1C=C[C@@H](NC(=O)C2CCC2)[C@@H](CO)O1,24.4% (inactive)
14,Cc1ccccc1N1CCN(C(=O)c2cccnc2)CC1,6.64% [at 12.3 µM] (inactive)
15,Cc1cc(NC(=O)c2ccco2)c(=O)n(Cc2c(F)cccc2Cl)c1,-1.03% [at 12.3 µM] (inactive)
16,O=C(N/N=C\c1cc2c(cc1Cl)OCO2)c1ccc(Br)s1,-61.6% [at 12.3 µM] (inactive)
17,c1ccc(-c2cnc(CN3CCN(c4ccccc4)CC3)o2)cc1,3.52% [at 12.3 µM] (inactive)
18,COc1ccccc1C(=O)NC(CCSC)C(=O)N1CCN(C/C=C/c2ccccc2)CC1 (stereo not given),75.2% [at 12.3 µM] (active)
19,COc1cc(CNC2CCCCC2)c(Br)cc1OC1CCCC1,-65.6% [at 12.3 µM] (inactive)
20,Cc1ccc(CN2CC(C(=O)N3CCN(S(=O)(=O)c4ccccc4)CC3)CC2=O)cc1 (stereo not given),64.5% [at 12.3 µM] (active)
21,COc1ccc(NC(=O)N(C)C[C@@H]2OCCCC[C@@H](C)Oc3ccc(N(C)C)cc3C(=O)N([C@H](C)CO)C[C@@H]2C)cc1,7.61% (inactive)
22,C[C@H](CO)N1C[C@H](C)[C@@H](CN(C)S(=O)(=O)c2ccccc2)Oc2c(NC(=O)c3ccc(-c4nccs4)cc3)cccc2C1=O,-55.7% (inactive)

row,Structure (SMILES),inhibition
1,C[C@H]1CCCCO[C@H](CN(C)C(=O)Nc2ccc3c(c2)OCO3)[C@@H](C)CN([C@@H](C)CO)C(=O)c2cc(NC(=O)Nc3ccccc3)ccc2O1,-15.3% (inactive)
2,CCCCOCCCNC(=O)C[C@@H]1C[C@@]2(C(=O)OCC)CCCC=C2N(CCC2=CCCCC2)C1=O,34.4% [at 12.3 µM] (inactive)
3,c1ccc(Cc2c(-c3ccco3)nc3c4ccccc4ccn23)cc1,65.9% [at 12.3 µM] (active)
4,CCOC(=O)[C@]12CCC=C1N(Cc1ccco1)C(=O)[C@H](CC(=O)NCc1cccc(C(F)(F)F)c1)C2,18.4% [at 12.3 µM] (inactive)
5,CS(=O)(=O)N1[C@H](C#N)[C@H](c2ccc(C#CC3CCCC3)cc2)[C@H]1CO,1.54% (inactive)
6,CNC[C@H]1Oc2c(NC(=O)C3CC3)cccc2C(=O)N([C@@H](C)CO)C[C@@H]1C,-1.43% (inactive)
7,CCC(C)N1C(=S)SC(C)(C)C1N(O)C(=O)NC1CCCCC1 (stereo not given),16.9% [at 12.3 µM] (inactive)
8,C[C@@H]1CN([C@@H](C)CO)C(=O)c2cc(NC(=O)Nc3cccc4ccccc34)ccc2O[C@@H]1CN(C)C(=O)Nc1cccc2ccccc12,7.37% (inactive)
9,O=C(C[C@H]1C[C@H]2c3cc(NC(=O)Cc4ccncc4)ccc3O[C@H]2[C@@H](CO)O1)NCc1cccc(F)c1,3.14% (inactive)
10,C/C=C/c1cnc2c(c1)C(=O)N([C@H](C)CO)C[C@H](C)[C@@H](CN(C)C(=O)Nc1ccc(C(F)(F)F)cc1)O2,0.996% (inactive)
11,CO[C@H]1CN(C)C(=O)c2ccc(NS(C)(=O)=O)cc2OC[C@@H](C)N(C(=O)c2ccc3c(c2)OCO3)C[C@@H]1C,3.98% (inactive)
12,CCN(C(=O)CN1C(=O)/C(=C/c2ccc(F)cc2)SC1=S)C1CCS(=O)(=O)C1 (stereo not given),-11.4% [at 12.3 µM] (inactive)
13,COC(=O)C1=C(C(=O)OC)C2C=C(C(C)C)C1C(=O)C2(C)O (stereo not given),-16.5% [at 12.3 µM] (inactive)
14,Cc1nn(Cc2ccc(F)cc2)c(C)c1NC(=O)c1noc2c1CCc1ccccc1-2,57.4% [at 12.3 µM] (active)
15,CCOc1ccc(N2C(=O)CC(N(CCc3ccc(OC)c(OC)c3)C(=S)Nc3ccccc3)C2=O)cc1 (stereo not given),58.4% [at 12.3 µM] (active)
16,O=S(=O)(NCc1ccccc1)c1ccc(S(=O)(=O)N2CCCC2)cc1,-8.09% [at 12.3 µM] (inactive)
17,CC(C)NC(=O)Nc1ccc2c(c1)C(=O)N([C@@H](C)CO)C[C@H](C)[C@H](CN(C)S(=O)(=O)c1cccs1)O2,-7.33% (inactive)
18,CNC[C@@H]1Oc2c(NC(=O)Nc3ccc(OC)cc3)cccc2C(=O)N([C@@H](C)CO)C[C@@H]1C,5.18% (inactive)
19,C[C@@H]1CN([C@H](C)CO)C(=O)c2cc(NS(=O)(=O)c3cn(C)cn3)ccc2O[C@@H](C)CCCCO[C@H]1CN(C)C,1.08% (inactive)
20,O=C(NCc1ccncn1)[C@@H]1[C@@H](CO)[C@@H]2Cn3c(ccc(-c4ccc(F)cc4)c3=O)[C@@H]2N1CC1CC1,-1.91% (inactive)
21,Cc1noc(C)c1C(=O)NCC1COc2ccccc2O1 (stereo not given),-5.41% [at 12.3 µM] (inactive)
22,COc1ccc(C(CCNCc2ccccc2F)c2ccc(F)cc2)cc1 (stereo not given),-1.51% [at 12.3 µM] (inactive)

row,Structure (SMILES),inhibition
1,CN(C)C(=O)c1cccc(-c2cnc3c(NC=O)cc(-c4ccc(C(=O)N5CCOCC5)cc4)cn23)c1,-15.1% [at 12.3 µM] (inactive)
2,CO[C@H]1CN(C)C(=O)c2cc(NC(=O)NC(C)C)ccc2OC[C@@H](C)NC[C@@H]1C,-14% (inactive)
3,CN1CCN(C(=O)C[C@@H]2C[C@@H]3c4cc(NC(=O)c5ccc6c(c5)OCO6)ccc4O[C@@H]3[C@H](CO)O2)CC1,2.49% (inactive)
4,Cc1cccnc1C(NC(=O)C1CCN(Cc2ccc(Cl)c(Cl)c2)CC1)c1ccc(Cl)cc1 (stereo not given),62.7% [at 12.3 µM] (active)
5,CCc1ccccc1NC(=O)CN(c1ccc(OC)cc1OC)S(=O)(=O)c1ccccc1[N+](=O)[O-],55.2% [at 12.3 µM] (active)
6,CCCCOCCCNC(=O)C[C@@H]1C[C@@]2(C(=O)OC)CCCCC=C2N(CCC2=CCCCC2)C1=O,63.6% [at 12.3 µM] (active)
7,CCCCCCCNC(=O)C1(CC2CC(c3cccc(Br)c3)=NO2)CCN(C(=O)c2cc(OCC)c(OCC)c(OCC)c2)CC1 (stereo not given),28.1% [at 12.3 µM] (inactive)
8,CCn1c(SCc2cc(=O)n3ccsc3n2)nc2ccccc21,9.35% [at 12.3 µM] (inactive)
9,O=C(Nc1nc(-c2ccc3c(c2)OCO3)cs1)c1ccncc1,71% [at 12.3 µM] (active)
10,Cc1cccc(-n2c(=O)c3c(C)c(C)sc3n(CC(N)=O)c2=O)c1,16% [at 12.3 µM] (inactive)
11,O=C(Cc1ccccn1)NCC[C@H]1CC[C@@H](NS(=O)(=O)c2ccc(F)cc2)[C@H](CO)O1,-7.4% (inactive)
12,COc1ccc(NS(=O)(=O)c2ccc(NC(C)=O)cc2)cc1OC,62.4% [at 12.3 µM] (active)
13,Cc1nc(Nc2ccc(S(=O)(=O)N3CCCC3)cc2)c2nnn(Cc3ccccc3)c2n1,11.3% [at 12.3 µM] (inactive)
14,CC(C)(C)N1C(=O)[C@H]2[C@@H](c3ccc(Br)cc3)N3C(=O)N(c4cccc(Cl)c4)C(=O)[C@@]3(C)[C@H]2C1=O,72.7% [at 12.3 µM] (active)
15,COc1ccc(NC(=O)N(C)C[C@@H]2Oc3ccc(NC(=O)CCN4CCOCC4)cc3C(=O)N([C@@H](C)CO)C[C@H]2C)cc1,-19.9% (inactive)
16,C[C@@H]1CCCCO[C@@H](CN(C)C(=O)C2CCCCC2)[C@H](C)CN([C@H](C)CO)C(=O)c2cc(NC(=O)Cc3ccccc3)ccc2O1,-36.4% (inactive)
17,CO[C@@H]1CN(C)C(=O)c2cc(NS(=O)(=O)c3ccccc3)ccc2OC[C@@H](C)N(C(=O)NC(C)C)C[C@@H]1C,3.87% (inactive)
18,O=S1(=O)c2c(cccc2N2CCCC2)O[C@H](COCc2ccccc2)CN1C1CC1,-8.42% [at 12.3 µM] (inactive)
19,COC(=O)CN(C(=S)Nc1ccc(Cl)cc1)C1CC(=O)N(c2ccc(OC)cc2)C1=O (stereo not given),-3.79% [at 12.3 µM] (inactive)
20,NS(=O)(=O)c1ccc2nc(NC(=O)C3=COCCO3)sc2c1,-13.9% [at 12.3 µM] (inactive)
21,COc1cccc(-c2nc(CS(=O)(=O)CC(=O)NCCc3ccc(OC)c(OC)c3)c(C)o2)c1,28.2% [at 12.3 µM] (inactive)
